Assay [1] is described as follows: inhibitors of TNFa-induced NFkB p65 translocation, primary screen, imaging, HUVEC, MLSMR starter and 10KST1 sets (AID 438;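 active = inhibition above 20% together with a positive visual image hit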;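 also: compound added about 3h40 before a 20 min TNFalpha stimulation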;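 as to inhibition: signal is the nuclear over cytoplasmic p65 intensity ratio per well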). The following applies: HUVEC TNFa-induced p65 nuclear translocation; cell count: measured here: nuclei count (cytotoxicity indicator), at 2.08 µM; inhibition: at 2 µM, stronger effect = higher value, 0% TNFa-plus-vehicle, 100% no-TNFa wells.
Assay [2] is described as follows: inhibitors of mutant huntingtin aggregation, primary screen, imaging, exon1htt(103Q)mCFP cells, high-content imaging (AID 483;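 active = visual image review flags a hit and inhibition of aggregation exceeds 20%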;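 also: compound exposure lasted 3 days before fixation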;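 as to nuclei count: percent of the per-plate median nuclei count of sample wells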). The note with it: exon1htt(103Q)mCFP cell line, aggregate imaging, at 2 µM; inhibition of aggregation: stronger effect = higher value; nuclei count: measured here: cell count, toxicity.
Assay [3] can be described thus: inhibitors of E-selectin induction by TNFa, primary screen, imaging, HUVEC, immunofluorescence, MLSMR starter and 10KST1 sets (AID 487;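 active = visually confirmed hit in the image check and inhibition above 20%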;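 as to inhibition: signal is fraction of cell area covered by stained E-selectin grains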;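 as to nuclei count: 100% = median nuclei count of all wells on the same plate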). The following applies: HUVEC TNFalpha-induced E-selectin immunofluorescence imaging, at 2 µM; inhibition: stronger effect = higher value; nuclei count: measured here: cell number, toxicity.
For assay [4], the target named is Voltage-gated potassium channel subunit beta-2 (Rattus norvegicus) (UniProt P62483). Description: KvBeta enzyme negative modulators, primary screen, biochemical, NADPH fluorescence (AID 622;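 active = fluorescence slope higher than the sample average by over 3 SD, cut at about -0.22 in these data, passing the limit was not always enough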;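 also: slope of raw intensity against log time taken from 70 to 1610 s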). The note with it: recombinant KvBeta, 4-cyanobenzaldehyde reduction, at 10 µM, stronger effect = higher value.
For assay [5] the target is unchanged. Description: KvBeta positive modulators, primary screen, biochemical, NADPH fluorescence (AID 623;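 active = NADPH fluorescence slope more negative than the mean of all samples by about 3 SD, 99.7% confidence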;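 also: fluorescence intensity change per second fitted from 20 to 320 s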). The following applies: Recombinant KvBeta, NADPH fluorescence decrease slope, 10 min; at 10 µM; stronger effect = lower value.
The target of assay [6] is Alpha-2C adrenergic receptor (Homo sapiens) (UniProt P18825). Description: modulators of alpha2C/GIRK thallium flux, primary screen, cell-based, HEK293 alpha2C/GIRK1/2 (AID 624).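 Also: slope of fluorescence ratio to pre-addition baseline per second over 15 to 24 s.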 The note with it: thallium flux BTC fluorescence, at 10 µM, actives lie on both sides.
A short description of assay [7]: inhibitors of Sendai virus-induced IRF3 signaling, primary screen, TLR/RLR signaling modifier project, cell-based, Sendai virus stimulus, luciferase, 10K MLSCN set (AID 602276;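 active = inhibition at or above 50% at 10 µM; inactive = inhibition below 50%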;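 also: firefly luciferase from ISG56 promoter only with Renilla not read in this screen; 0% = Sendai virus plus DMSO and 100% = medium plus DMSO without virus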). The following applies: HEK293 RL24 IRF3 luciferase reporter, at 10 µM, stronger effect = higher value.
Assay [8] can be described thus: inhibitors of poly I:C-induced TLR3 signaling, primary screen, cell-based, poly I:C stimulus, luciferase, 10K MLSCN set (AID 602277;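 active = inhibition of the reporter signal at or above 50%; inactive = inhibition below 50%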). The following applies: HEK293-TLR3 RL24 IRF3 luciferase reporter, at 10 µM, stronger effect = higher value.

The structures appear in SMILES notation. Active and inactive are the calls of the source.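 The calls were made as follows, unless noted: active = fluorescence slope after compound addition differing from the mean of all screened samples at 99.7% confidence, in either direction; inactive = the rest.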

Chain of Alpha-2C adrenergic receptor (Homo sapiens) (P18825 whole entry, looked up): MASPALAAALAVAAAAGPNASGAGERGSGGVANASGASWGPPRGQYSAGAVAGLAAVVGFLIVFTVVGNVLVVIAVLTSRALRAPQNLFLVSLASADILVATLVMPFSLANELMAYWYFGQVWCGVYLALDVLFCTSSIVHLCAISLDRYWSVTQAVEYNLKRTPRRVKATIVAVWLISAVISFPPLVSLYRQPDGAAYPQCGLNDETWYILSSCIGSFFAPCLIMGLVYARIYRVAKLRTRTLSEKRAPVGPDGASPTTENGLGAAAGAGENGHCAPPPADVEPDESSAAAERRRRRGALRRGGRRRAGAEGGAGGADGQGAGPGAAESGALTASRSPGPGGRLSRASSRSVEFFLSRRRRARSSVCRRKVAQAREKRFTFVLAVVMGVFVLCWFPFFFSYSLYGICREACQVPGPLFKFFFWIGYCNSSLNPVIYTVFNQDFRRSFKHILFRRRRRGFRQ
Chain of Voltage-gated potassium channel subunit beta-2 (Rattus norvegicus) (P62483 whole entry, looked up): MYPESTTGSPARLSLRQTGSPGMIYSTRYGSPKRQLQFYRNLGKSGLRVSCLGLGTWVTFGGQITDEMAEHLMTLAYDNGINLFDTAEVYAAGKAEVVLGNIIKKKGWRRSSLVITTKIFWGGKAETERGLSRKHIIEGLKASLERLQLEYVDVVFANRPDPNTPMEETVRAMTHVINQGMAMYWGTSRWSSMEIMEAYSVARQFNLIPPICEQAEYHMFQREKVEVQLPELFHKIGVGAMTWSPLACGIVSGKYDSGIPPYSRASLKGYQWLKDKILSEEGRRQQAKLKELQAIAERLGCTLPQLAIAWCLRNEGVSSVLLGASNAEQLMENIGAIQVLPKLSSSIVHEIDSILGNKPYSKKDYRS

Regarding `CCc1ccc(C(=O)NC2CCCCC2)s1`, the cell count in assay [1] came to 355. The inhibition in assay [1] is -1.2% (inactive); in assay [3], 11.7% (inactive); in assay [7], -41.5% (inactive); in assay [8] it was -96.5% (inactive). Also, the inhibition of aggregation in assay [2] was 0.6% (inactive). For the same molecule, the values for the nuclei count in assay [2] and in assay [3] were 98.5% and 104%, respectively. Besides, in assay [4], the fluorescence slope was -0.523 (inactive). In addition, in assay [5], the NADPH fluorescence slope is -4.3e-05 (inactive). For the same molecule, the slope in assay [6] was 0.00428 (inactive).

Turning to `CCOc1ccccc1C1CC(c2ccc(Br)cc2)Nc2nc(N)nn21` (centres undefined), the cell count in assay [1] is 593. The inhibition in assay [1] is 6.9% (inactive); in assay [3], -14.1% (inactive); in assay [7] it was 18.7% (inactive); in assay [8], 33.7% (inactive). The inhibition of aggregation in assay [2] was 19.2% (inactive). Also, the figures for the nuclei count in assay [2] and in assay [3] were 94.5% and 107%, respectively. For the same molecule, the fluorescence slope in assay [4] was -0.512 (inactive). In addition, the NADPH fluorescence slope in assay [5] is -4.3e-05 (inactive). In assay [6], the slope was 0.0067 (inactive).

Turning to `Cc1cc(NC(=O)CCCC(=O)Nc2ccc(F)cc2)no1`, the cell count in assay [1] stood at 423. The inhibition was -10.5% (inactive) in assay [1], -43% (inactive) in assay [3], 5.46% (inactive) in assay [7] and 34.4% (inactive) in assay [8]. In addition, the inhibition of aggregation in assay [2] was 13.2% (inactive). Besides, the nuclei count stood at 72.2% in assay [2] and 107% in assay [3]. Also, in assay [4], the fluorescence slope was -0.477 (inactive). In addition, the NADPH fluorescence slope in assay [5] was 9.1e-07 (inactive). In addition, the slope in assay [6] was 0.0057 (inactive).

Take `Cc1cccc(-n2ncc3c(N)ncnc32)c1`: the cell count in assay [1] was 622. In addition, the inhibition in assay [1] is 9.1% (inactive); in assay [3], -12.6% (inactive); in assay [7] it was -20.5% (inactive); in assay [8] it was -80.6% (inactive). Besides, the inhibition of aggregation in assay [2] is -51.6% (inactive). For the same molecule, the nuclei count came out at 6% in assay [2] and 110% in assay [3]. The fluorescence slope in assay [4] is -0.596 (inactive). Also, the NADPH fluorescence slope in assay [5] is -2.7e-05 (inactive). Further, the slope in assay [6] is 0.0039 (inactive).

For `CN(C)Cc1cn(CCC(=O)O)c2ccccc12`, the cell count in assay [1] stood at 331. Also, the inhibition in assay [1] was 5.3% (inactive); in assay [3], 9.1% (inactive); in assay [7], -16.1% (inactive); in assay [8], 19.4% (inactive). For the same molecule, the inhibition of aggregation in assay [2] was -18.2% (inactive). For the same molecule, the results for the nuclei count in assay [2] and in assay [3] were 90.8% and 103%, respectively. Besides, the fluorescence slope in assay [4] was -0.481 (inactive). Besides, the NADPH fluorescence slope in assay [5] is 4.3e-05 (inactive). In assay [6], the slope is 0.00704 (inactive).

On to `O=C(C1CCCO1)N1CCc2ccccc21` (centres undefined), for which the cell count in assay [1] worked out at 445. Besides, the inhibition in assay [1] was 6% (inactive); in assay [3], -32.9% (inactive); in assay [7], 9.45% (inactive); in assay [8], 36.8% (inactive). Besides, in assay [2], the inhibition of aggregation is -16.9% (inactive). Also, the nuclei count in assay [2] and in assay [3] was 108% throughout. In assay [4], the fluorescence slope is -0.404 (inactive). The NADPH fluorescence slope in assay [5] was 5.9e-05 (inactive). Besides, the slope in assay [6] was 0.00647 (inactive).

Consider `CS(=O)(=O)N(CC(=O)Nc1cccc(F)c1)Cc1ccccc1`, for which the cell count in assay [1] is 381. Besides, the inhibition in assay [1] was -0.2% (inactive); in assay [3], -19.3% (inactive); in assay [7], 5.19% (inactive); in assay [8], 30.7% (inactive). The inhibition of aggregation in assay [2] is 2.5% (inactive). The nuclei count in assay [2] came out at 107%; in assay [3] it was 106%. Besides, the fluorescence slope in assay [4] was -0.467 (inactive). In addition, in assay [5], the NADPH fluorescence slope was -3.7e-05 (inactive). Further, the slope in assay [6] was 0.00637 (inactive).

For `O=C(NCc1ccccc1)C1CCN(S(=O)(=O)N2CCCCCC2)CC1`, the cell count in assay [1] was 639. The inhibition in assay [1] was 0% (inactive); in assay [3] it was -19.7% (inactive); in assay [7] it was -9.73% (inactive); in assay [8], -4.63% (inactive). The inhibition of aggregation in assay [2] was -6.3% (inactive). For the same molecule, the figures for the nuclei count in assay [2] and in assay [3] were 106% and 112%, respectively. For the same molecule, the fluorescence slope in assay [4] is -0.473 (inactive). In addition, in assay [5], the NADPH fluorescence slope was 5.6e-05 (inactive). In addition, the slope in assay [6] is 0.00906 (inactive).

On to `Cc1ccccc1NS(=O)(=O)c1cc(C(=O)N2CCCC2)ccc1C`, for which, in assay [1], the cell count is 481. Moreover, the inhibition in assay [1] was -7.1% (inactive); in assay [3] it was 9.5% (inactive); in assay [7] it was -10.7% (inactive); in assay [8], 6.74% (inactive). The inhibition of aggregation in assay [2] is 16.1% (inactive). The nuclei count was found to be 86.1% in assay [2] and 94.2% in assay [3]. In addition, the fluorescence slope in assay [4] is -0.601 (inactive). The NADPH fluorescence slope in assay [5] is -3.9e-05 (inactive). For the same molecule, the slope in assay [6] was 0.00473 (inactive).

On to `COc1ccc(N(C)C(=O)CCS(=O)(=O)c2cccc3nonc23)cc1`, for which, in assay [1], the cell count was 704. Besides, the inhibition in assay [1] was -12.2% (inactive); in assay [3], -32.3% (inactive); in assay [7], -4.78% (inactive); in assay [8] it was -38.6% (inactive). Also, the inhibition of aggregation in assay [2] was 0.8% (inactive). The nuclei count worked out at 108% in assay [2] and 118% in assay [3]. Moreover, in assay [4], the fluorescence slope is -0.488 (inactive). Also, the NADPH fluorescence slope in assay [5] is 1.2e-05 (inactive). Besides, in assay [6], the slope was 0.00576 (inactive).

Turning to `Nc1c(C(=O)NCc2ccco2)nnn1Cc1ccccc1`, in assay [1], the cell count is 277. Besides, the inhibition in assay [1] is -13.1% (inactive); in assay [3] it was -65.2% (inactive); in assay [7], 8.14% (inactive); in assay [8], 3.26% (inactive). The inhibition of aggregation in assay [2] was 5.9% (inactive). Also, the nuclei count in assay [2] was 94.8%; in assay [3], 115%. Also, in assay [4], the fluorescence slope is -0.399 (inactive). Also, the NADPH fluorescence slope in assay [5] was -4.5e-05 (inactive). Moreover, the slope in assay [6] was 0.00354 (inactive).

On to `CCn1cc(C(=O)NCCCOC)c(=O)c2cc(S(=O)(=O)N(C)C)ccc21`, for which, in assay [1], the cell count stood at 693. The inhibition was -5% (inactive) in assay [1], -42.6% (inactive) in assay [3], 4.09% (inactive) in assay [7] and 31.3% (inactive) in assay [8]. Besides, the inhibition of aggregation in assay [2] is 6% (inactive). The nuclei count in assay [2] was found to be 82.6%; in assay [3], 112%. Also, the fluorescence slope in assay [4] was -0.418 (inactive). Also, in assay [5], the NADPH fluorescence slope was 3.3e-05 (inactive). Besides, the slope in assay [6] was 0.00533 (inactive).

`CCN1CCN(c2nc3c(c(=O)n(C)c(=O)n3C)n2CCSc2ncccn2)CC1`: the cell count in assay [1] turned out to be 295. Besides, the inhibition in assay [1] is -0.5% (inactive); in assay [3], -130% (inactive); in assay [7] it was 0.292% (inactive); in assay [8], 13% (inactive). In addition, in assay [2], the inhibition of aggregation is -7.5% (inactive). In addition, the nuclei count in assay [2] turned out to be 97.8%; in assay [3], 116%. The fluorescence slope in assay [4] is -0.506 (inactive). Moreover, the NADPH fluorescence slope in assay [5] is -9.3e-06 (inactive). The slope in assay [6] is 0.00522 (inactive).

For the molecule `CCOc1ccccc1OCCn1nnc2ccccc21`, the cell count in assay [1] amounted to 312. Further, the inhibition in assay [1] is -0.2% (inactive); in assay [3], -6.1% (inactive); in assay [7], 1.2% (inactive); in assay [8] it was -3.68% (inactive). In addition, the inhibition of aggregation in assay [2] was -1.3% (inactive). The nuclei count amounted to 114% in assay [2] and 109% in assay [3]. For the same molecule, the fluorescence slope in assay [4] is -0.443 (inactive). Further, the NADPH fluorescence slope in assay [5] is -5.5e-05 (inactive). The slope in assay [6] is 0.0043 (inactive).

For the origin of these results see PubChem BioAssay.
